The nature of assay [1]: ATG_GLI_CIS: Attagene CIS-FACTORIAL HepG2 Assay for human Zinc Finger Protein GLI1 (AID 2282945). To be noted: HepG2, Attagene cis-factorial reporter mRNA, GLI element; actives raise or lower the signal. The method in brief: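 Transiently transfected HepG2 cells report endogenous transcription factor activity via cis-element-driven reporter units. After 24 h compound exposure, reporter mRNA was measured by RT-PCR with capillary electrophoresis; bidirectional fitting against DMSO baseline.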

Assay [2] concerns the target Bile acid receptor (Homo sapiens) (UniProt Q96RI1). Nature of the assay: ATG_IR1_CIS: Attagene CIS-FACTORIAL HepG2 Assay for human Nuclear Receptor Subfamily 1 Group H Member 4 (NR1H4), IR1 submotif (AID 2282946). Conditions: IR1 reporter transcription, actives raise or lower the signal. The method in brief:
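Fluorescence of capillary-separated, HpaI-digested RT-PCR reporter products gave IR1-element mRNA induction in HepG2 cells 24 h after dosing. Endogenous transcription factors drove the cis-regulated reporters; activity was fitted bidirectionally against DMSO.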

A short description of assay [3]: ATG_GRE_CIS: Attagene CIS-FACTORIAL HepG2 Assay for human Glucocorticoid Response Elements (GRE) (AID 2282947). Conditions: HepG2 GRE cis-reporter, Attagene multiplex mRNA; actives raise or lower the signal. In a few lines:
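Read-out: fluorescent reporter-transcript fragments separated by capillary electrophoresis after RT-PCR. Transiently transfected HepG2 cells carrying cis-element-driven reporter units were dosed for 24 h; gain or loss of signal fitted against DMSO control.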

Assay [4] is described as follows: ATG_ISRE_CIS: Attagene CIS-FACTORIAL HepG2 Assay for human Interferon Regulatory Factor 1 (IRF1) binding to an Interferon-Stimulated Response Element (ISRE) (AID 2282948). To be noted: HepG2 ISRE cis-reporter (Attagene), mRNA transcription readout; actives raise or lower the signal. The method in brief:
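Multiplexed mRNA reporter readout in human liver HepG2 cells: cis-element-driven reporters transfected, compound added for 24 h, transcripts amplified, fluorescently labelled and sized by capillary electrophoresis; curve fitting bidirectional against DMSO.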

The nature of assay [5]: ATG_M_32_CIS: Attagene CIS-FACTORIAL HepG2 Assay for M32 Transcription Factor (Internal Marker) (AID 2282949).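 Further: background control marker of the multiplexed CIS panel rather than a real target.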 Conditions: HepG2 Attagene cis-factorial M32 reporter, mRNA; actives raise or lower the signal. The method in brief:
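Using DMSO as baseline, bidirectional curve fits were applied to reporter mRNA signals. These came from transiently transfected HepG2 cells exposed for 24 h, with RNA analysed by RT-PCR, FAM primer extension, HpaI digestion and CE.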

A short description of assay [6]: ATG_M_06_CIS: Attagene CIS-FACTORIAL HepG2 Assay for M06 Transcription Factor (Internal Marker) (AID 2282950). Conditions: HepG2 Attagene CIS-FACTORIAL M06 internal marker reporter; actives raise or lower the signal. The method in brief: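 Terse: HepG2, transient MRTU transfection (FuGene 6), 24 h dosing; total RNA, oligo(dT) RT, PCR, FAM label, HpaI cut, capillary electrophoresis; bidirectional fit vs DMSO baseline; background-control endpoint.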

Assay [7] addresses Hypoxia-inducible factor 1-alpha (Homo sapiens) (UniProt Q16665). Nature of the assay: ATG_HIF1a_CIS: Attagene CIS-FACTORIAL HepG2 Assay for human Hypoxia Inducible Factor 1 (HIF1A) (AID 2282951). Conditions: HepG2 Attagene cis-factorial HIF1a reporter transcription; actives raise or lower the signal. In a few lines: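 After 24 h chemical exposure of reporter-transfected HepG2 cells, reporter cDNA was PCR-amplified, labelled by 6-FAM primer extension (2 min 95 C, 20 s 68 C, 10 min 72 C), HpaI-cut (2 h, 37 C) and analysed by CE.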

Assay [8] deals with Hepatocyte nuclear factor 6 (Homo sapiens) (UniProt Q9UBC0). Nature of the assay: ATG_HNF6_CIS: Attagene CIS-FACTORIAL HepG2 Assay for human Hepatocyte Nuclear Factor 6 (HNF6) (AID 2282952). To be noted: HepG2 Attagene cis-factorial HNF6 reporter transcription; actives raise or lower the signal. The method in brief:
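Endogenous transcription factor activity in human HepG2 liver cells was captured through cis-regulated reporter constructs. After 24 h treatment, reporter mRNA was measured by RT-PCR with capillary electrophoresis, and activity was fitted in both directions relative to DMSO.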

Assay [9] addresses Heat shock factor protein 1 (Homo sapiens) (UniProt Q00613). Nature of the assay: ATG_HSE_CIS: Attagene CIS-FACTORIAL HepG2 Assay for human Heat Shock Transcription Factor 1 (HSE) (AID 2282953). To be noted: HepG2 HSE cis-reporter, Attagene RNA transcription; actives raise or lower the signal. In a few lines:
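Read-out: fluorescence of reporter-specific RT-PCR fragments separated by capillary electrophoresis. HepG2 carrying transfected cis-element reporter units; 24 h dosing; activity fitted in both directions relative to DMSO baseline.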

Assay [10] is described as follows: ATG_MRE_CIS: Attagene CIS-FACTORIAL HepG2 Assay for human Metal Responsive Element (MRE) (AID 2282954). To be noted: HepG2 MRE cis-reporter transcription, Attagene multiplex; actives raise or lower the signal. The method in brief:
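RT-PCR/capillary electrophoresis readout of reporter mRNA, 24 h post-dosing, in HepG2 cells transfected with multiplexed cis-regulated reporter constructs. Gain or loss of signal fitted bidirectionally against DMSO baseline.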

Assay [11] is described as follows: ATG_PBREM_CIS: Attagene CIS-FACTORIAL HepG2 Assay for human Phenobarbital-responsive Enhancer Module (PBREM) (AID 2282955). Conditions: HepG2 PBREM cis-reporter, Attagene multiplexed transcription; actives raise or lower the signal. The method in brief:
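Measures endogenous factor action on a phenobarbital-responsive enhancer module. HepG2 transiently carrying cis reporters, 24 h treatment, mRNA read-out by RT-PCR plus capillary electrophoresis.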

The target of assay [12] is Paired box protein Pax-6 (Homo sapiens) (UniProt P26367). In words: ATG_Pax6_CIS: Attagene CIS-FACTORIAL HepG2 Assay for human Paired Box 6 (PAX6) (AID 2282956). To be noted: HepG2 CIS-FACTORIAL PAX6 reporter transcription, RNA readout; actives raise or lower the signal. In a few lines:
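Fluorescent RT-PCR products separated by capillary electrophoresis report PAX6-linked promoter mRNA in HepG2 cells 24 h post-dose. Curves fitted bidirectionally, DMSO as negative control.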

The nature of assay [13]: ATG_PPRE_CIS: Attagene CIS-FACTORIAL HepG2 Assay for human Peroxisome Proliferator-activated Response Element (PPRE) (AID 2282958). To be noted: HepG2 PPRE cis-element reporter, Attagene transcription factor profiling; actives raise or lower the signal. In a few lines:
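PPRE activity in HepG2: transient cis-reporter transfection, 24 h compound incubation, reporter mRNA by RT-PCR and CE fluorescence; gain/loss fitted against DMSO.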

The nature of assay [14]: ATG_RORE_CIS: Attagene CIS-FACTORIAL HepG2 Assay for human RAR-related Orphan Receptor Element (RORE) (AID 2282959). To be noted: HepG2 Attagene cis-factorial RORE reporter, mRNA; actives raise or lower the signal. In a few lines: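 A 24-hour exposure of transfected HepG2 hepatoma cells precedes RNA isolation and reporter RT-PCR. Labeled products are digested with HpaI and resolved by capillary electrophoresis, with gain or loss of signal scored relative to DMSO.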

A short description of assay [15]: ATG_Sox_CIS: Attagene CIS-FACTORIAL HepG2 Assay for human SRY-box transcription factor (SOX) (AID 2282960). Conditions: HepG2 Attagene cis-factorial SOX reporter, mRNA; actives raise or lower the signal. The method in brief:
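HepG2, cis reporter units, 24 h exposure. Reporter mRNA: RT-PCR → FAM labelling → HpaI → CE fluorescence. Bidirectional fit vs DMSO.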

The target of assay [16] is Transcription factor Sp1 (Homo sapiens) (UniProt P08047). In words: ATG_Sp1_CIS: Attagene CIS-FACTORIAL HepG2 Assay for human Specificity Protein 1 (Sp1) (AID 2282961). To be noted: HepG2 Sp1 cis-reporter transcription, actives raise or lower the signal. The method in brief: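 Liver-derived HepG2 cells, cis-element reporter library, 24 h treatment; RNA isolated, cDNA amplified with reporter-specific primers, FAM-labeled fragments sized on capillary analyzer. DMSO baseline, bidirectional curve fit.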

A short description of assay [17]: ATG_SREBP_CIS: Attagene CIS-FACTORIAL HepG2 Assay for human Sterol Regulatory Element Binding (SREBP) (AID 2282962). Conditions: HepG2 Attagene cis-factorial SREBP reporter, mRNA; actives raise or lower the signal. The method in brief:
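Endogenous factor activity is measured in HepG2 through multiplexed reporter units under cis-element control. Following a 24 h incubation, reporter transcripts are reverse-transcribed, PCR-amplified and sized by capillary electrophoresis; activity is fitted in both directions relative to DMSO.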

For assay [18], the target named is Signal transducer and activator of transcription 3 (Homo sapiens) (UniProt P40763). Nature of the assay: ATG_STAT3_CIS: Attagene CIS-FACTORIAL HepG2 Assay for human Signal Transducer and Activator of Transcription 3 (STAT3) (AID 2282963). Conditions: HepG2, Attagene cis-factorial STAT3 reporter transcription; actives raise or lower the signal. The method in brief: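 Readout: fluorescent reporter mRNA fragments resolved by capillary electrophoresis. Setup: HepG2 transfected with MRTUs reporting endogenous transcription-factor activity, dosed 24 h. Gain or loss of signal fitted bidirectionally against DMSO control.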

Assay [19] in a line: ATG_TA_CIS: Attagene CIS-FACTORIAL HepG2 Assay for human TA Basal Promoter (AID 2282964). Conditions: HepG2 Attagene CIS-factorial TA basal promoter reporter; actives raise or lower the signal. In a few lines: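 Transfected HepG2, 24 h compound exposure; RNA → RT-PCR → FAM primer extension → HpaI cut → CE fluorescence. Gain/loss-of-signal fitted against DMSO negative control. Background-control readout.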

Activity calls are given as the source filed them. How the source made its calls: active means hit-call score of the fitted dose curve at least 0.9, where 1 is the maximum; inactive means score below 0.9.

Among the data in PubChem BioAssay (EPA / NIEHS) are outcome and AC50 values, retold here.

Hypoxia-inducible factor 1-alpha (Homo sapiens), sequence (Q16665 whole entry, looked up): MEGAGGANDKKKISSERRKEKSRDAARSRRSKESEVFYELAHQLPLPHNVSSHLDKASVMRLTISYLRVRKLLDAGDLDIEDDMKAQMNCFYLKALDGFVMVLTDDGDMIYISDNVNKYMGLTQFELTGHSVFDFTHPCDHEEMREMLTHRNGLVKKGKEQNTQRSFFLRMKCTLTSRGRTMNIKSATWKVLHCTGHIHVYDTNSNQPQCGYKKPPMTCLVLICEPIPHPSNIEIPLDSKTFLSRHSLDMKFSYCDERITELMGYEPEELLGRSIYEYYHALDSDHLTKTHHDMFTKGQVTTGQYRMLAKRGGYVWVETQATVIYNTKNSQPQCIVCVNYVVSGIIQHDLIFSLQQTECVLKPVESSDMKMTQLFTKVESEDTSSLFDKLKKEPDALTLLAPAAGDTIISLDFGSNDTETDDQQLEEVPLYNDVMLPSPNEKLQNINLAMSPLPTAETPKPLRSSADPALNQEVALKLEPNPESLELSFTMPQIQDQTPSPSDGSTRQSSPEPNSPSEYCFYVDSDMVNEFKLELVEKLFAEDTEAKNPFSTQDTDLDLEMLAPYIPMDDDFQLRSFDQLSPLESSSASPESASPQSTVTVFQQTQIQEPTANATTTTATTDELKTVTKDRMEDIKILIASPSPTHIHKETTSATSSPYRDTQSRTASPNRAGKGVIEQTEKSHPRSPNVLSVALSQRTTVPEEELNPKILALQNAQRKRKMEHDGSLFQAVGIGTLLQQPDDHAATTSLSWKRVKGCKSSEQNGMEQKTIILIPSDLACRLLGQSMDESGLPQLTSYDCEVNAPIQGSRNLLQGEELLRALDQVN
Paired box protein Pax-6 (Homo sapiens), sequence (P26367 whole entry, looked up): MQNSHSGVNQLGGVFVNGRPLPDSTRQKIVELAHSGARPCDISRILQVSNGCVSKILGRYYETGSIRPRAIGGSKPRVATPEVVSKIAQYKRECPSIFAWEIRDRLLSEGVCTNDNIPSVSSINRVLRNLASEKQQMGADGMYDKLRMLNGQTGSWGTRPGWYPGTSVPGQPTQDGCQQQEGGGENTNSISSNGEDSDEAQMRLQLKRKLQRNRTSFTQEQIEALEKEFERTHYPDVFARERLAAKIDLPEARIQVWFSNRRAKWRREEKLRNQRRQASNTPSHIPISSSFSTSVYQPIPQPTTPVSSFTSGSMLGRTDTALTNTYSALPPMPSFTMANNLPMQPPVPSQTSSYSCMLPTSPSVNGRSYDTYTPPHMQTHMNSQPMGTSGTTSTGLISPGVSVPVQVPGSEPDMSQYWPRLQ
Signal transducer and activator of transcription 3 (Homo sapiens), sequence (P40763 whole entry, looked up, the tested form may be a part): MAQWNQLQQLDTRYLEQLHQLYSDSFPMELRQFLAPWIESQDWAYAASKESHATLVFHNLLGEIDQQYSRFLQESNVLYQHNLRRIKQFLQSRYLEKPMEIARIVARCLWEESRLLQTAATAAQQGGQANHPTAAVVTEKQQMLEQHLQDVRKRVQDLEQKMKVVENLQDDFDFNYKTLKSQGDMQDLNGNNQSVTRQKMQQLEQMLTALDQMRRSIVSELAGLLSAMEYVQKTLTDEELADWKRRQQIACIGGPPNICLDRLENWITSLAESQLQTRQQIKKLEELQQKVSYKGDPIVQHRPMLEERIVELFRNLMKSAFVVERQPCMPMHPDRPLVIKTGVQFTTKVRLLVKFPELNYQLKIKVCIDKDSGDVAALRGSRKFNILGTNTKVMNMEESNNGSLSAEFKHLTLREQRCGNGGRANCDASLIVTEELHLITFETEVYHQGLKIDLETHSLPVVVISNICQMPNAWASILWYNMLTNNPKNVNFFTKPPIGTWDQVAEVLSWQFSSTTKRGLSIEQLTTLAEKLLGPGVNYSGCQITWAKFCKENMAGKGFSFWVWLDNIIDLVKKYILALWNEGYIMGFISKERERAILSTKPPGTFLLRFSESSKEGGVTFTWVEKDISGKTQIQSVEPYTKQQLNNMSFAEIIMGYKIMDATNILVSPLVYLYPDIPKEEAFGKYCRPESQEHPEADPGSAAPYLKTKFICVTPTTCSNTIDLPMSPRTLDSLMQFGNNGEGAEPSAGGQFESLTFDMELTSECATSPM
Heat shock factor protein 1 (Homo sapiens), sequence (Q00613 whole entry, looked up, the tested form may be a part): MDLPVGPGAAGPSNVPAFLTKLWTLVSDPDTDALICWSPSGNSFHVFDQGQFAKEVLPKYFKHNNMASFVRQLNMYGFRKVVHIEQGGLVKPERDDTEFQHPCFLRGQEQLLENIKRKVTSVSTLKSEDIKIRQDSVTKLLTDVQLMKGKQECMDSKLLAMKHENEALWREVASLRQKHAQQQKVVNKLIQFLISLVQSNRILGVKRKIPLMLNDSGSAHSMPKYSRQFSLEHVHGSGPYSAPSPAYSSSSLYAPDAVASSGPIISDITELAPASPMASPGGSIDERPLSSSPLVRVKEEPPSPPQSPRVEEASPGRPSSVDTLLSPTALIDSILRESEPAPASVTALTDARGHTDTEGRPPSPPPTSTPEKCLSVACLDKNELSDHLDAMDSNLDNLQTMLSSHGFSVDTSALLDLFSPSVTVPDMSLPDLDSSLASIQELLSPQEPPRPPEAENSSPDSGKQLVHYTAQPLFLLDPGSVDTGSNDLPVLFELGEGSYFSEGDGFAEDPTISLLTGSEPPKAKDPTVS
Bile acid receptor (Homo sapiens), sequence (Q96RI1 whole entry, looked up): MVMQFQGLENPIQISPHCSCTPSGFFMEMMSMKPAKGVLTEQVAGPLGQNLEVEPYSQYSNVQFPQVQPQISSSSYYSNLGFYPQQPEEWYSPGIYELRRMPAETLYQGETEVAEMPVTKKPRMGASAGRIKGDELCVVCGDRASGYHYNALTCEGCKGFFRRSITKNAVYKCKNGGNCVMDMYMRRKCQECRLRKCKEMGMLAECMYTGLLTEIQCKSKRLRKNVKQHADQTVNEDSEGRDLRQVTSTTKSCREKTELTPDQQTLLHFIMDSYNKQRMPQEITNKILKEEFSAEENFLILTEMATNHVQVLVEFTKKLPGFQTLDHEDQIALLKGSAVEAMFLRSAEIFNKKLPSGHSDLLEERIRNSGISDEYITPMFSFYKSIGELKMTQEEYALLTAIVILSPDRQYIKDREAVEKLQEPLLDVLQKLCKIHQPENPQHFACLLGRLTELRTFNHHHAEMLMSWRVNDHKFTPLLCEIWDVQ
Transcription factor Sp1 (Homo sapiens), sequence (P08047 whole entry, looked up, the tested form may be a part): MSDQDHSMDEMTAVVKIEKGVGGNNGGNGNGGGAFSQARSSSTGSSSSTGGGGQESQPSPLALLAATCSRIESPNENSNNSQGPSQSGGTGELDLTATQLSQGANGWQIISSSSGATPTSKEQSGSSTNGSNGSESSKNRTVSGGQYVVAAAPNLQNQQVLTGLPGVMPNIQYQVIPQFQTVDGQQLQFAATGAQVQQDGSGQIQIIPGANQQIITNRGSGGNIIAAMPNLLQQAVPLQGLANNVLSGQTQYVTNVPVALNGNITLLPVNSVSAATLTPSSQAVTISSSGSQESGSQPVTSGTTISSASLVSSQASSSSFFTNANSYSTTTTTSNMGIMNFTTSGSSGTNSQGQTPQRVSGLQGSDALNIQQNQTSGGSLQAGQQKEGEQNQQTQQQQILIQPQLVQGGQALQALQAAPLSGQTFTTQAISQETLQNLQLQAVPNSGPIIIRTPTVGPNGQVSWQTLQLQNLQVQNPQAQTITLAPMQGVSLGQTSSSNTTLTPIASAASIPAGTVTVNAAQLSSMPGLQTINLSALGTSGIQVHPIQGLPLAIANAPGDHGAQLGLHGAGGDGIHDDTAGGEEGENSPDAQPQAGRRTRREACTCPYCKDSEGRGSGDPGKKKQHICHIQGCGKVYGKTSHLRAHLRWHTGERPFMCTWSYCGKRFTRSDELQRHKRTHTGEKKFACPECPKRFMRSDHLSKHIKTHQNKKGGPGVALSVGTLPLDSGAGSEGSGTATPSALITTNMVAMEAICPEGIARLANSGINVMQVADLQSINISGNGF
Hepatocyte nuclear factor 6 (Homo sapiens), sequence (Q9UBC0 whole entry, looked up): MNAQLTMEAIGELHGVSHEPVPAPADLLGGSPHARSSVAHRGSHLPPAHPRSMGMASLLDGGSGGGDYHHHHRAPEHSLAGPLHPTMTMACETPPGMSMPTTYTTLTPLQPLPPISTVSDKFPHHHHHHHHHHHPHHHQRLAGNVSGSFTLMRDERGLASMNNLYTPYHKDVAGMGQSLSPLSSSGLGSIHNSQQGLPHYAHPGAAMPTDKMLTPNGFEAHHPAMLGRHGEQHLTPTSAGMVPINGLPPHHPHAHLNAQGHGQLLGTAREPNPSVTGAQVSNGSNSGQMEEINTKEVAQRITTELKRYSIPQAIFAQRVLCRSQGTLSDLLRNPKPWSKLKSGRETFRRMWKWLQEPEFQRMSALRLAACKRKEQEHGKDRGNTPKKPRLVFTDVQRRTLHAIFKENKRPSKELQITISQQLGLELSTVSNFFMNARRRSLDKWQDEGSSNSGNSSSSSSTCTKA

For orientation: AC50 means the midpoint of the concentration-response curve, whichever way the signal moves. With `CC(=O)Nc1ccc(N=Nc2cc(C)ccc2O)cc1`, the outcome in assay [1], in assay [2], in [3], in assay [4], in [5] and in [6] was inactive. Moreover, the compound was called inactive in [7], in assay [8], in assay [9], in assay [12], in assay [14] and in [15]. Besides, the compound was called inactive in assay [16], in assay [17], in assay [18] and in assay [19]. The values for the AC50 in [10], in assay [11] and in assay [13] were 27.6 µM (active), 49.4 µM (active) and 39.6 µM (active), respectively.

On to `O=S(=O)(OCCOC(F)(F)F)C(F)(F)F`, for which the compound was called inactive in assay [1], in assay [2], in [3], in assay [4], in [5] and in assay [6]. Further, the outcome in [7], in assay [8], in assay [9], in assay [10], in assay [11] and in assay [12] was inactive. For the same compound, the outcome in assay [13], in [14], in assay [15], in assay [16], in [17] and in [18] was inactive. The compound was classed as inactive in assay [19].

Regarding `[Co]`, the compound was classed as inactive in [1], in assay [2], in assay [3], in [4], in [5] and in [6]. Also, the compound was called inactive in assay [7], in [8], in assay [9], in assay [10], in [11] and in [12]. In addition, the result in [13], in assay [14], in assay [15], in assay [16], in assay [17] and in assay [18] was inactive. Besides, in assay [19], the compound was called inactive.

Regarding `O=C(O)C(F)(F)C(F)(F)C(F)(F)C(F)(F)F`, the compound was called inactive in [1], in assay [2], in assay [3], in assay [4], in assay [5] and in [6]. For the same compound, the compound was called inactive in assay [7], in assay [8], in assay [9], in assay [10], in assay [11] and in assay [12]. Moreover, the compound was called inactive in [13], in assay [14], in assay [15], in assay [16], in assay [17] and in assay [18]. Also, in assay [19], the result was inactive.

For `O=S(=O)(OCC(F)F)C(F)(F)F`, the compound was called inactive in [1], in assay [2], in assay [3], in assay [4], in assay [5] and in assay [6]. The call in assay [7], in assay [8], in assay [9], in assay [10], in assay [11] and in assay [12] was inactive. Moreover, the compound was called inactive in assay [13], in assay [14], in [15], in assay [16], in assay [17] and in [18]. The result in assay [19] was inactive.

For the compound `FC(F)(F)C(F)(F)C(F)(F)C(F)(F)C(F)(F)C(F)(F)C(F)(F)I`, the compound was classed as inactive in [1], in assay [2], in assay [3], in assay [4], in assay [5] and in assay [6]. Also, the call in assay [7], in assay [8], in [9], in [10], in assay [11] and in [12] was inactive. In addition, the result in [13], in assay [14], in assay [15], in [16], in [17] and in assay [18] was inactive. Further, the call in assay [19] was inactive.

`COC(=O)CCC(F)(F)C(F)(F)C(F)(F)C(F)(F)F`: the compound was called inactive in [1], in assay [2], in [3], in [4], in assay [5] and in assay [6]. The call in assay [7], in assay [8], in assay [9], in assay [10], in [11] and in assay [12] was inactive. In addition, the compound was called inactive in assay [13], in assay [14], in [15], in assay [16], in [17] and in [18]. In addition, the compound was classed as inactive in assay [19].
